# Measured values published in the supplement of paper PMC4840960.
# ± gives the standard deviation of the averaged measurements.
# Tested on: E18 rat cortical neuron-glia co-culture
# Assay: fiber score / MBP score (myelination specific beyond OL differentiation) (ratio); higher = more myelination-specific MBP alignment
# Details: 1 µM; treatment time: 8 days (DIV5-DIV13)
# How it was run: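 Reported values are fiber score (continuous MBP fiber length per Olig2+ nucleus) divided by MBP score (thresholded MBP area × intensity per Olig2+ nucleus). They come from primary E18 rat cortical co-cultures treated with library compounds at 1 or 5 µM in myelination medium from DIV5 to DIV13, then fixed in 4 % paraformaldehyde, immunostained for MBP and Olig2 with DAPI, and analysed over four 10X fields per well in duplicate wells.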
row,SMILES,fiber score / MBP score
1,COc1ccccc1N1CCN(CCCNc2cc(=O)n(C)c(=O)n2C)CC1 [Urapidil],0.767
2,O=C(O)COCCN1CCN(C(c2ccccc2)c2ccc(Cl)cc2)CC1 (stereo not drawn) [Virlix],0.867
3,CC(C(=O)O)c1cccc(C(=O)c2ccccc2)c1 (stereo not drawn) [Ketoprofen],0.813
4,C[C@H](CS)C(=O)N1CCC[C@H]1C(=O)O [Captopril],0.773
5,CC(=O)/N=c1/sc(S(N)(=O)=O)nn1C [Methazolamide],0.875
6,NC(N)=Nc1nc(CSCC/C(N)=N/S(N)(=O)=O)cs1 [Famotidine],0.875
7,Cc1cccc(C)c1NC(=O)C1CCCCN1C (stereo not drawn) [Mepivacaine],0.728
8,CN(Cc1cnc2nc(N)nc(N)c2n1)c1ccc(C(=O)N[C@@H](CCC(=O)O)C(=O)O)cc1 [Methotrexate],1.06
9,Cc1onc(-c2ccccc2)c1-c1ccc(S(N)(=O)=O)cc1 [Valdecoxib],0.873
10,C[C@H]1O[C@@H](O[C@H]2[C@@H](O)C[C@H](O[C@H]3[C@@H](O)C[C@H](O[C@H]4CC[C@@]5(C)[C@H](CC[C@@H]6[C@@H]5C[C@@H](O)[C@]5(C)[C@@H](C7=CC(=O)OC7)CC[C@]65O)C4)O[C@@H]3C)O[C@@H]2C)C[C@H](O)[C@@H]1O [Digoxin],1.37
11,C/C(=C\C(=O)OCCCCCCCCC(=O)O)C[C@@H]1OC[C@H](C[C@@H]2O[C@H]2[C@@H](C)[C@H](C)O)[C@@H](O)[C@H]1O [Mupirocin],0.423
12,COc1ccccc1OCC(O)CN1CCN(CC(=O)Nc2c(C)cccc2C)CC1 (stereo not drawn) [Ranolazine],0.877
13,CN(C)CCOC(c1ccccc1)c1ccccc1 [Diphenhydramine],0.668
14,Cc1c(O)c(=O)ccn1C [Deferiprone],0.908
15,CN1CCCCC1CCN1c2ccccc2Sc2ccc([S+](C)[O-])cc21 (stereo not drawn) [Mesoridazine],0.531
16,Cc1onc(-c2ccccc2)c1C(=O)N[C@@H]1C(=O)N2[C@@H]1SC(C)(C)[C@@H]2C(=O)O [Oxacillin],0.974
17,COc1ccc(CCN(C)CCCC(C#N)(c2ccc(OC)c(OC)c2)C(C)C)cc1OC (stereo not drawn) [Verapamil],0.856
18,COc1ccccc1OCC(O)COC(N)=O (stereo not drawn) [Methocarbamol],0.67
19,c1ccc(-c2ccc(C(c3ccccc3)n3ccnc3)cc2)cc1 (stereo not drawn) [Bifonazole],0.241

row,SMILES,fiber score / MBP score
1,Cc1nc(=O)c2cc(CN(C)c3ccc(C(=O)N[C@@H](CCC(=O)O)C(=O)O)s3)ccc2[nH]1 [Raltitrexed],1.33
2,CCCNC(=O)NS(=O)(=O)c1ccc(Cl)cc1 [Chlorpropamide],0.614
3,Cc1occc(=O)c1O [Maltol],0.739
4,COc1ccc(CC(C)NCC(O)c2ccc(O)c(NC=O)c2)cc1 (stereo not drawn) [Formoterol],0.702
5,CCC(=O)O[C@@H]1CC(=O)O[C@H](C)C/C=C/C=C/[C@H](O)[C@H](C)C[C@H](CC=O)[C@H](O[C@@H]2O[C@H](C)[C@@H](O[C@H]3C[C@@](C)(O)[C@@H](OC(=O)CC)[C@H](C)O3)[C@H](N(C)C)[C@H]2O)[C@H]1OC [Midecamycin],0.757
6,CCc1ccc(CCOc2ccc(CC3SC(=O)NC3=O)cc2)nc1 (stereo not drawn) [Pioglitazone],0.868
7,CCOC(=O)[C@H](CCc1ccccc1)N[C@@H](C)C(=O)N1[C@H](C(=O)O)C[C@@H]2CCC[C@@H]21 [Ramipril],0.635 ± 0.29
8,CO[C@H]1/C=C/O[C@@]2(C)Oc3c(C)c(O)c4c(c3C2=O)C2=NC3(CCN(CC(C)C)CC3)NC2=C(NC(=O)/C(C)=C\C=C\[C@H](C)[C@H](O)[C@@H](C)[C@@H](O)[C@@H](C)[C@H](OC(C)=O)[C@@H]1C)C4=O [Rifabutin],0.967 ± 0.41
9,CC(Cc1ccccc1)(NC(=O)CN)c1ccccc1 (stereo not drawn) [Remacemide],0.793
10,CNCCCC12CCC(c3ccccc31)c1ccccc12 [Maprotiline],0.656
11,CC1COc2c(N3CCN(C)CC3)c(F)cc3c(=O)c(C(=O)O)cn1c23 (stereo not drawn) [Ofloxacin],0.775 ± 0.041
12,CC(C)OC(=O)CCC/C=C\C[C@@H]1[C@@H](CC[C@@H](O)CCc2ccccc2)[C@H](O)C[C@@H]1O [Latanoprost],0.955
13,NS(=O)(=O)Cc1noc2ccccc12 [Zonisamide],0.789
14,CC(C(=O)O)c1ccc(CC2CCCC2=O)cc1 (stereo not drawn) [loxoprofen],0.944
15,C=CC1=C(C(=O)O)N2C(=O)[C@@H](NC(=O)/C(=N\OCC(=O)O)c3csc(N)n3)[C@H]2SC1 [Cefixime],0.945
16,COc1ccc2cc([C@H](C)C(=O)O)ccc2c1 [Naproxen],0.831
17,CN(C)c1ccc(O)c2c1C[C@H]1C[C@H]3[C@H](N(C)C)C(O)=C(C(N)=O)C(=O)[C@@]3(O)C(O)=C1C2=O [Minocycline],0.788
18,CC(C)(S)[C@@H](N)C(=O)O [Penicillamine],0.988
19,CN1CCN(CCCN2c3ccccc3Sc3ccc(Cl)cc32)CC1 [Prochlorperazine],0.297
